MRP-1 activ = activates MRP-1. H69AR cells + doxorubicin, viability rescue, CellTiter-Glo. viability increase, % at 10 µM. 140,000 compounds, 0.61% hits. AID 799;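 active = viability gain under doxorubicin at or above a set limit, the compound median plus 3 SD, cut at about 4.7% in these data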;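 note: MRP-1 overexpressing cells given doxorubicin 25 µM after compound pretreatment; 18-22 h compound pretreatment then 72 h with doxorubicin before readout; 0% = doxorubicin-only wells and 100% = vehicle-treated cells without doxorubicin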
MRP reversal = reverses drug resistance mediated by MRP | differential viability (reversal), % at 10 µM | AID 602 | 85,000 compounds, 0.04% hits | H69AR cells + 2 uM doxorubicin, CellTiter-Glo, 72 h;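 active = viability drop by adding the cancer drug above about 55%, with treated viability meeting a 40% cutoff, limit read from the data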;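 note: viability without doxorubicin minus viability with 2 µM doxorubicin for each compound; larger differential means the compound sensitizes cells more to doxorubicin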
ERa coact inh = blocks coactivator binding to human estrogen receptor alpha | TR-FRET ER-alpha LBD / SRC-1 peptide, estradiol-bound | AID 629 | 86,000 compounds, 1.7% hits | inhibition, % at 25.6 µM; in the data active = inhibition above about 50%;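 note: 0% = receptor plus peptide control and 100% = peptide only without receptor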
Smad3 FoxH1 inh = inhibitors of human Smad3 transcription factor binding | P84022 | TR-FRET Smad3/Dy647-FoxH1 peptide binding, europium anti-His | inhibition, % at 25 µM | 88,000 compounds, 0.29% hits | AID 630;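 active = compounds that reduce the energy-transfer binding signal between the protein and its labelled peptide by more than half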;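 note: 0% = Smad3 plus labelled peptide maximal FRET and 100% = peptide-only background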
Target sequence (P84022 whole entry, looked up): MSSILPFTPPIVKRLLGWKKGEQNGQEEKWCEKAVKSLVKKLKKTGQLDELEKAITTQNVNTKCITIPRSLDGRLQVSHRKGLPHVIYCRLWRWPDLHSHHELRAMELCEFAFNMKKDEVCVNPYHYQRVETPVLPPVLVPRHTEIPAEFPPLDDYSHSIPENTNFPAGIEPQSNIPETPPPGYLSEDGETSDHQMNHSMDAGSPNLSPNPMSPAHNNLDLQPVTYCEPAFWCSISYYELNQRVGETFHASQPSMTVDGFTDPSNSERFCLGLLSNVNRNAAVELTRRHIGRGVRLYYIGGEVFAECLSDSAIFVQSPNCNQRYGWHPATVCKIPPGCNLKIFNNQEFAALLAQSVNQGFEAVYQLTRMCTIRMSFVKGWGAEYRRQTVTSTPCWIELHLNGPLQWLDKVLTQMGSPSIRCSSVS
ERa coact pot = enhances coactivator binding to human estrogen receptor alpha. P03372. TR-FRET ERalpha-LBD/SRC-Cy5 coactivator binding, 2 h; 100 = basal binding, no effect. coactivator binding (% of control), % at 25.6 µM. 86,000 compounds, 1.3% hits. AID 639; in the data active = activity above about 200%;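 note: binding measured in presence of low estradiol as agonist stimulus; 0% = peptide alone without receptor and 100% = receptor with peptide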
ERb coact inh = blocks coactivator binding to human estrogen receptor beta | Q92731 | TR-FRET ER-beta LBD / SRC1-Cy5 peptide binding; receptor agonist-loaded with 1 µM estradiol | inhibition, % at 25.6 µM | 86,000 compounds, 1.3% hits | AID 633;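 active = compounds whose percent inhibition of the receptor-coactivator binding signal exceeds about 50% in the single-dose screen, limit read from the data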;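 note: 0% = receptor plus peptide wells without compound and 100% = peptide-only wells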
Numbers without * were called inactive; [ ] = remark or other dose. Sampled rows, rich in hits. Any-hit rate of the full collection: about 2.9%.

`CC(C)NC(=S)N/N=C/c1cc(Br)ccc1O` gave MRP-1 activ 5.0*.
For O=C(Nc1ccc(Cl)cc1)C1CCCN(S(=O)(=O)c2cnc[nH]2)C1 (centres undefined) the results were MRP-1 activ 4.9*, MRP reversal 11.2, ERa coact inh -2.3, Smad3 FoxH1 inh 8.8, ERa coact pot 129.5 and ERb coact inh 5.0.
CC(/C=C1\SC(=S)N(CCCC(=O)Nc2ccc(C(=O)O)c(O)c2)C1=O)=C\c1ccccc1 was read as MRP-1 activ 4.8*.
Screening CC(C)c1ccc(/C=C2/C=C(c3ccc4ccccc4c3)OC2=O)cc1 returned Smad3 FoxH1 inh -8.6.
Screening CC(=O)c1ccc(NC(=O)CN2C(=O)/C(=C/C(C)=C/c3ccccc3)SC2=S)cc1 returned MRP-1 activ 8.5*.
Screening CCC(Oc1ccccc1)C(=O)Nc1nnc(C(F)(F)F)s1 (centres undefined) returned MRP-1 activ 10.1*, MRP reversal 8.6, ERa coact inh -3.6, Smad3 FoxH1 inh 10.9, ERa coact pot 109.2 and ERb coact inh -4.2.
COc1ccc(CCn2nnc(-c3ccc(NC(C)=O)c(Cl)c3)n2)cc1 was read as MRP-1 activ -2.3, MRP reversal 9.7, ERa coact inh -7.4, Smad3 FoxH1 inh 3.9, ERa coact pot 108.6 and ERb coact inh -0.4.
Screening Cc1ccc2[nH]c(=O)c(C(c3nnnn3C3CCCC3)N3CCCc4ccccc43)cc2c1 (centres undefined) returned MRP-1 activ 18.6*, MRP reversal -19.5, ERa coact inh -7.0, Smad3 FoxH1 inh 3.9, ERa coact pot 91.9 and ERb coact inh -6.9.
COC(=O)c1[nH]c2cccc(OC)c2c1NC(=O)CN1CC2(C)CC1CC(C)(C)C2 (centres undefined) was read as MRP-1 activ 0.0, MRP reversal 9.5, ERa coact inh -2.1, Smad3 FoxH1 inh 66.5*[fluorescence artefact?], ERa coact pot 109.1 and ERb coact inh 4.8.
Screening Cc1cc(=O)oc2c1ccc1oc(/C(=N/O)c3ccccc3)c(C)c12 returned MRP-1 activ 10.1*, MRP reversal -9.7, ERa coact inh -2.4, Smad3 FoxH1 inh 1.1, ERa coact pot 97.9 and ERb coact inh 6.2.
For CC1(C)OC[C@@H]2O[C@H](n3cnc4c(N)nc(Cl)nc43)[C@H](OS(C)(=O)=O)[C@H]2O1 the results were Smad3 FoxH1 inh 36.6.
For C=CCn1cnc2c(c1=O)c1nc3ccccc3nc1n2/N=C/c1cccc(OC)c1 the results were MRP reversal -14.3, ERa coact inh 68.4*[fluorescence artefact?], Smad3 FoxH1 inh -9.0, ERa coact pot 93.7 and ERb coact inh 33.2.
`CCCc1c(O)nc(SCCN(CC)CC)n(C(=O)c2ccccc2)c1=O` gave MRP-1 activ -0.9, MRP reversal -6.7, ERa coact inh -10.0, Smad3 FoxH1 inh 6.0, ERa coact pot 103.8 and ERb coact inh -9.1.
O=C(O)CCCc1ccc2ccccc2c1 was read as Smad3 FoxH1 inh 12.1.
`CN(CC(=O)NCCN1CCN(Cc2ccccc2)CC1)S(=O)(=O)c1cccc2nsnc12` gave MRP-1 activ -3.6, MRP reversal 6.9, ERa coact inh 3.6, Smad3 FoxH1 inh 4.8, ERa coact pot 764.1*[fluorescence artefact?] and ERb coact inh 5.4.
Screening COc1cccc(Cn2nnc(C(=O)NCCc3ccc(Cl)cc3)c2N)c1 returned MRP-1 activ 4.5, MRP reversal -12.8, ERa coact inh 4.0, Smad3 FoxH1 inh 7.9, ERa coact pot 124.5 and ERb coact inh -2.4.
Screening Cc1ccc2nc(N3CCN(S(=O)(=O)c4ccc(C)c(Cl)c4)CC3)c(C#N)cc2c1 returned MRP-1 activ 2.6, MRP reversal 8.1, ERa coact inh 48.0, Smad3 FoxH1 inh -2.1, ERa coact pot 243.9*[fluorescence artefact?] and ERb coact inh 50.1*[fluorescence artefact?].
O=C(NCc1ccco1)c1ccc(Cn2c(=O)c3ccccc3n(Cc3cccc(F)c3)c2=O)cc1 was read as MRP-1 activ -3.6, MRP reversal -2.9, ERa coact inh 67.5*[fluorescence artefact?], Smad3 FoxH1 inh -4.8, ERa coact pot 24.0 and ERb coact inh 46.5.
For CC(C)c1nnc(NC(=O)CSc2ncn[nH]2)s1 the results were MRP-1 activ 4.8*, MRP reversal -9.1, ERa coact inh -0.6, Smad3 FoxH1 inh -12.6, ERa coact pot 93.4 and ERb coact inh 7.0.
CC(C)(C)CC(C)(C)c1ccc(O)c(CN2CCN(CCC#N)CC2)c1 was read as MRP-1 activ -2.2, MRP reversal -9.5, ERa coact inh -3.3, Smad3 FoxH1 inh 8.6, ERa coact pot 87.2 and ERb coact inh -1.0.
CC(=O)N1CCc2cc(S(=O)(=O)NCCC3=CCCCC3)ccc21 was read as MRP reversal 7.4, ERa coact inh -3.5, Smad3 FoxH1 inh -8.2, ERa coact pot 108.5 and ERb coact inh 0.0.
For COc1ccc(-c2nnn(CC(=O)N3CCOCC3)n2)cc1 the results were MRP-1 activ -1.3, MRP reversal 6.7, ERa coact inh -2.2, Smad3 FoxH1 inh -5.7, ERa coact pot 96.8 and ERb coact inh -5.6.
For CC(=O)N1CCN=C1SCc1ccc(Cl)cc1 the results were MRP-1 activ 6.4*, MRP reversal 5.8, ERa coact inh -5.3, Smad3 FoxH1 inh -0.9, ERa coact pot 96.3 and ERb coact inh -6.9.
Screening Cc1ccccc1NC(=O)CSc1nnc(-c2ccccc2)n1-c1ccccc1 returned MRP-1 activ -2.8, MRP reversal 29.1, ERa coact inh 1.3, Smad3 FoxH1 inh 15.1, ERa coact pot 401.7*[fluorescence artefact?] and ERb coact inh -4.8.
Screening Cc1nc(SCC(=O)Nc2ccccc2)c2oc3ccccc3c2n1 returned MRP-1 activ -0.3, MRP reversal -2.4, ERa coact inh 55.2*[fluorescence artefact?], Smad3 FoxH1 inh 36.7, ERa coact pot 552.0*[fluorescence artefact?] and ERb coact inh 53.3*[fluorescence artefact?].
For CCOC(=O)CSc1nc(N)c(C#N)c(-c2ccc(OCC)cc2)c1C#N the results were MRP-1 activ -0.5, MRP reversal 11.9, ERa coact inh 34.1, Smad3 FoxH1 inh 25.2, ERa coact pot 186.7 and ERb coact inh 36.6.
Screening O=C(Nc1cnn(C23CC4CC(CC(C4)C2)C3)c1)c1cnn2c(C(F)(F)F)cc(-c3ccco3)nc12 returned MRP-1 activ -4.3, MRP reversal -2.1, ERa coact inh 80.8*, Smad3 FoxH1 inh 2.6, ERa coact pot 172.6 and ERb coact inh 60.4*.
`N#Cc1c(SCC(N)=O)nsc1SCc1ccccc1Cl` gave MRP-1 activ -1.1, MRP reversal -7.3, ERa coact inh 10.9, Smad3 FoxH1 inh 4.6, ERa coact pot 104.6 and ERb coact inh 98.9*[fluorescence artefact?].
Screening C/C(N)=C(/C#N)C(=O)CSc1nnc(NC(C)C)s1 returned MRP-1 activ -1.6, MRP reversal 9.9, ERa coact inh 96.7*[fluorescence artefact?], Smad3 FoxH1 inh 17.0, ERa coact pot 1.2 and ERb coact inh 99.2*[fluorescence artefact?].
Cc1ccc(C)c(NC(=O)Cn2nc(C)c3ccccc3c2=O)c1 was read as MRP reversal -5.8, ERa coact inh 18.1, Smad3 FoxH1 inh 4.5, ERa coact pot 295.8*[fluorescence artefact?] and ERb coact inh 3.2.
CCn1ncc(/C=C/C(=O)C2CC2)c1C was read as MRP-1 activ -1.0.

High-throughput results from PubChem BioAssay.
